Source: PubChem BioAssay
This is a sample that favours compounds with a hit; in the whole collection about 20% have one here.
Cycloheximide cs: counter-screen for Shiga toxin inhibitors: cycloheximide protein synthesis inhibition. cell reporter, cycloheximide protein synthesis inhibition counterscreen. max response, %. actives 12% (n = 300,000); in the data active means max response mostly above about 13%, no sharp cut-off; inactive means mostly below about 14%; further: read at 38.3 µM for the half of the compounds with a filed dose; 0% is about no effect
Pf growth 96h: P. falciparum growth inhibition at 96 hours; Potency, µM (doses to about 28.7 µM), inactives show at the top dose activity change, negative = inhibition, usual class: inhibitors; P. falciparum luciferase reporter growth, 96 h; actives 6.9% (n = 320,000); further: potency means the concentration at half of the fitted maximal effect; on the % scale 0 is the no-effect control and ±100 the full control effect
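Infected RBCs, 2% Hct / 0.05% parasitemia final; luciferase-reporter P. falciparum; cpd 96 h, 37 C, 5% CO2; luciferase detection reagent; luminescence.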
HCMV inh: blocks human cytomegalovirus replication | HFF cells, HCMV-luciferase reporter, 72 h; hits give low values | actives 4.5% (n = 410,000) | AID 1259415 | activity change, negative = inhibition, % at 57.5 µM; in the data active means activity change below about -60%; inconclusive means no clear call, values can overlap the other calls; inactive means above about -39%; further: on the % scale 0 is the no-effect control and ±100 the full control effect
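Inhibition of viral replication was scored as loss of reporter luminescence in HFFs infected with HCMV-luciferase (MOI 1 PFU/cell) for 72 h; compounds tested at 2 doses, normalized to buffer and Salinomycin controls.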
Pf growth 48h: inhibits P. falciparum growth in the first generation, 48 h | P. falciparum luciferase growth in erythrocytes, 48 h | Potency, µM (highest dose often 28.7 µM), for the others: top-dose activity change, negative = inhibition, hits mostly inhibitors | actives 5.9% (n = 310,000) | AID 504832; further: potency means the concentration at half of the fitted maximal effect; on the % scale 0 is the no-effect control and ±100 the full control effect
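Luciferase-expressing parasites in RBCs, 2% Hct / 0.1% parasitemia final; RPMI 1640 + 0.5% Albumax; 37 C, 5% CO2, one generation; luminescence read-out, lower signal = inhibition.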
Shiga inhibitor: inhibitors of Shiga toxin in Vero cells; actives 9.2% (n = 290,000); Vero cells, Shiga toxin protein synthesis inhibition reporter; inhibition, % at 38.7 µM; in the data active means inhibition mostly above about 28%, no sharp cut-off; inactive means mostly below about 43%; further: 0% is about no effect
Numbers without * were called inactive. Unless noted, the call rests on the fitted dose curve; in most records, active means well fitted inhibition curve with a large enough effect; inconclusive means small, poorly fitted or top-dose-only effect, or another doubt; inactive means no such curve, though single readings can be large or run the other way.

How did O=C(CCS(=O)(=O)c1ccccc1)NCCS(=O)(=O)c1ccccc1 do in these assays?
Cycloheximide cs: 4.5; Pf growth 96h: 17.6%; HCMV inh: 7.9; Pf growth 48h: -5.4%; Shiga inhibitor: -6.3

Results for CC(=O)c1ccc(N2CCN(S(=O)(=O)c3cccc(S(=O)(=O)N4CCOCC4)c3)CC2)cc1 ?
Cycloheximide cs: -5.3; Pf growth 96h: inconclusive; HCMV inh: -16.7; Shiga inhibitor: -20.2

Results for CN(C)C(=O)CCCc1nc(-c2ccc(Cl)cc2)no1 ?
Cycloheximide cs: 38.3*; HCMV inh: 28.5; Pf growth 48h: 151.3%; Shiga inhibitor: 155.7*

How did Clc1ccc(CSc2ccc(-c3cccs3)nn2)cc1 do in these assays?
HCMV inh: -8.7

What do the screens show for `Cc1ccccc1NC(=O)c1ccc2c(c1)CCN2S(C)(=O)=O`?
Cycloheximide cs: 2.2; Pf growth 96h: inconclusive; HCMV inh: 4.7; Pf growth 48h: -13.9%; Shiga inhibitor: 13.2

How did O=C1CCCCCN1C(=O)c1ccccc1 do in these assays?
HCMV inh: -17.5

Results for C/C(=N\NC(=O)C(N)=O)c1ccc(OC(F)F)cc1 ?
Cycloheximide cs: 13.8; Pf growth 96h: 23.8%; HCMV inh: 22.1; Pf growth 48h: 102.6%; Shiga inhibitor: 11.3

How did C[C@@H]1CCCCO[C@@H](CN(C)C(=O)Nc2ccc3c(c2)OCO3)[C@@H](C)CN([C@H](C)CO)C(=O)c2cc(NC(=O)Nc3ccc(C(F)(F)F)cc3)ccc2O1 do in these assays?
HCMV inh: -16.7

How did Cc1cc(C)cc(N(C(=O)C(F)(F)F)C(C(=O)NC2CCCCC2)c2cccs2)c1 (centres undefined) do in these assays?
Cycloheximide cs: 1.3; Pf growth 96h: 69.2%; HCMV inh: -4.3; Pf growth 48h: -6.6%; Shiga inhibitor: 9.5

How did O=C(CN(Cc1ccccc1)S(=O)(=O)c1ccc(F)cc1)NCc1ccccn1 do in these assays?
Cycloheximide cs: -5.9; Pf growth 96h: inconclusive; HCMV inh: -31.6; Pf growth 48h: inconclusive; Shiga inhibitor: -15.2

How did O=C1CNC(c2ccccc2Cl)c2cc(Br)ccc2N1 (centres undefined) do in these assays?
Cycloheximide cs: -3.5; Pf growth 96h: 4.65µM*; HCMV inh: -13.1; Pf growth 48h: -15.9%; Shiga inhibitor: -31.9

How did NC(=O)C1=C[C@@H](C2CCCCC2)C[C@@H](OCc2ccc(CO)cc2)O1 do in these assays?
HCMV inh: 21.9

How did CCN1C(=O)[C@H]2[C@@H](c3ccc(-c4cccc(Cl)c4)c(OC)c3)N[C@@](Cc3ccccc3)(C(=O)OC)[C@H]2C1=O do in these assays?
Pf growth 96h: 0.415µM*; HCMV inh: 67.4; Pf growth 48h: 2.08µM*

What do the screens show for `O=C(c1ccc2c(c1)OCO2)N1CCC2(CC1)Oc1ccc(Cl)cc1C(=O)C21CC(c2ccccc2)=NO1` (centres undefined)?
Cycloheximide cs: -4.2; Pf growth 96h: 13.1µM*; HCMV inh: inconclusive; Pf growth 48h: 11.7µM*; Shiga inhibitor: -11.2

How did O=[N+]([O-])c1ccc2c(c1)C(=NO)c1cc(F)ccc1-2 do in these assays?
HCMV inh: -94.9*

What do the screens show for `Cc1cc(Br)cn2c(CC(C)(C)C)c(-c3cccc(Cl)c3)nc12`?
HCMV inh: 6.8

How did O=C(Cc1ccc(F)cc1)N/N=C/c1ccccn1 do in these assays?
Cycloheximide cs: 2.3; Pf growth 96h: inconclusive; HCMV inh: -20.9; Pf growth 48h: 14.0%; Shiga inhibitor: -6.6

Results for CCCNC(=O)C1(C)CCN(Cc2ccc(OCc3ccccc3)cc2)C1 (centres undefined) ?
HCMV inh: -13.8

How did Brc1ccc(-c2csc(N3CCCCCC3)n2)cc1 do in these assays?
Cycloheximide cs: 8.6*; Pf growth 96h: -14.2%; HCMV inh: -27.8; Pf growth 48h: 44.8%; Shiga inhibitor: 4.4

Results for Cc1cc(C)nc(-n2nc(C)cc2NC(=O)CN2CCc3ccccc3C2)n1 ?
Cycloheximide cs: -4.8; Pf growth 96h: -10.6%; HCMV inh: -5.3; Pf growth 48h: 4.15µM*; Shiga inhibitor: 63.7

Results for O=C(NC1CC2CCCC(C1)N2C(=S)NCCc1ccccc1)C1CC1 (centres undefined) ?
Cycloheximide cs: -0.4; Pf growth 96h: 21.3%; HCMV inh: -27.1; Pf growth 48h: -4.1%; Shiga inhibitor: -20.0

How did Cc1cc(=O)oc2cc(NC(=O)c3ccccc3Cl)ccc12 do in these assays?
Cycloheximide cs: 40.0*; Pf growth 96h: 137.1%; HCMV inh: 41.0; Pf growth 48h: 130.9%; Shiga inhibitor: 86.5*
